What all share (test): NCI-60 one-dose screen, 48 h (100 = growth as untreated, 0 = no growth, -100 = all killed)
Settings in all cases: 10 µM unless noted

Assay [1] relates to NCI-H226 lung.
For assay [2], the system named is NCI-H322M lung.
In assay [3] the test system is HOP-62 NSCLC.
The test system of assay [4] is NCI-H460 lung.
For assay [5], the system named is HOP-92 NSCLC.
The test system of assay [6] is NCI-H522 lung.
Assay [7] concerns A549/ATCC NSCLC.
Assay [8] has as its system 786-0 renal.
In assay [9] the test system is COLO 205 colon.

SMILES strings stand for the structures. About 83,000 compounds went through this panel and 20% of them were active in at least one assay; those are over-represented in the sample as a whole.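 Assay: single dose, 48 h. Readout: percent growth (0 = no net growth; negative = cell death). Active: <10.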 Values without a mark were called inactive. Active and inactive are the calls of the source.

This passage reports growth results from PubChem BioAssay (NCI).

Turning to `COc1ccc(C(=O)c2cc(C)c(OC)c(C)c2)c(OC)c1OC(=O)C(Cl)Cl`, the growth was 6.91% (active) in [1]; 42.8% in assay [2]; 17.4% in [3]; 2.25% (active) in assay [4]; 21.7% in assay [5]; -10.8% (active) in assay [6]. The results for the growth in assay [7], in [8] and in [9] were 11%, 13.1% and 73.5%, respectively.
Take `N#CC1C(C#N)C(C(=O)c2ccc(Br)cc2)N2c3ccccc3C=CC12` (configuration not stated): the growth in assay [1] was 64.7%; in assay [2], 93.4%; in assay [4], 96.2%; in [5], 55.5%; in assay [7], 65.8%; in assay [9] it was 3.37% (active).
`COc1ccc(C(=O)CSc2nc(-c3cc(OC)ccc3OC)cc(-c3ccc(Cl)cc3)c2C#N)cc1`: the growth was -2.99% (active) in assay [1]; 67.9% in assay [2]; 39.9% in [3]; 25.4% in assay [4]; 43.9% in assay [5]; 27.6% in assay [6]. For the same compound, the growth in assay [7] was 56.5%; in assay [8], 23.7%; in [9], 65.2%.
`COc1cc(/C=C/c2cc(O)c(C(C)=O)c(O)c2)cc2c1O[C@]1(C)CC[C@@H](O)C(C)(C)[C@H]1C2`: the growth in [1] was 89%; in [2], 76.2%; in [3], 52.7%; in [4], 76.3%; in assay [5], 95.5%; in [6] it was 79%. In addition, the growth in assay [7] is 81.4%; in assay [8], 7.29% (active); in assay [9], 94.5%.
As for `Cc1nc(N)nc(N[C@@H](C)c2nc3cccc(NCc4ccc(C(=O)NO)cc4)c3c(=O)n2-c2ccccc2)n1`, the growth in assay [1] was 81%; in assay [2], 80.1%; in assay [3], 75.1%; in assay [4], 76.3%; in [5] it was 50.1%; in assay [6], 35.3%. In addition, the growth in [7] was 90.5%; in assay [8], 93.9%; in assay [9], 47.3%.
`O=S(=O)(NCCCNc1nccc(-c2c(-c3cccc(F)c3)nc3sccn23)n1)c1cccc(F)c1`: the growth was 23.2% in assay [1]; 79.9% in [2]; 61.3% in assay [3]; 58.3% in assay [4]; 74.8% in assay [5]; 21.9% in [6]. The growth in assay [7] was 49.3%; in [8] it was 66.3%; in assay [9] it was 23.4%.
Regarding `C=C1C(=O)O[C@H]2[C@H]1CC/C(CNC(=O)c1cccc3ccccc13)=C\CC[C@@]1(C)O[C@@H]21`, the growth was 78% in assay [1]; 90.5% in [2]; 93.1% in assay [3]; 78.6% in assay [4]; -11% (active) in assay [5]; -46.7% (active) in [6]. Further, the growth in [7] was 76.9%; in [8], 32.2%; in assay [9], 28.5%.
Consider `COC(=O)c1ccc2c(c1)[n+](=O)c(C(C)=O)c(C(F)(F)F)n2[O-]`, for which the growth in assay [1] was -17.1% (active); in assay [2] it was 66.2%; in assay [3], -9.08% (active); in assay [4] it was -88.8% (active); in assay [5] it was -57% (active); in assay [6] it was -80.7% (active). In addition, the results for the growth in assay [7], in assay [8] and in assay [9] were 28.6%, -40.5% (active) and -100% (active), respectively.
Take `O=C(/C(=C\c1ccc([N+](=O)[O-])cc1)S(=O)Cc1ccc(Cl)cc1)c1ccc(Cl)cc1` (configuration not stated): the growth in assay [1] was 92.9%; in [2] it was 89.5%; in [3] it was 96.1%; in [4], 76.3%; in assay [5] it was 83.6%; in assay [6], 37.5%. For the same compound, the results for the growth in [7], in [8] and in assay [9] were 93.8%, 32.1% and 74.7%, respectively.
In the case of `O=C(Cc1ccc(/C=C/C(=O)c2ncc[nH]2)cc1)Nc1ccc(Cl)cc1`, the growth in assay [1] was 82.2%; in assay [2] it was 42.8%; in assay [3], 8.21% (active); in assay [4] it was -35.5% (active); in assay [5] it was 76%; in assay [6] it was 34.2%. The growth is 33.2% in [7], 4.48% (active) in assay [8] and 32.9% in [9].
Consider `CCOC(=O)[C@@H]1CCCN(S(=O)(=O)c2ccc(S(=O)(=O)N(CC)CC)c(F)c2)C1`, for which the growth in assay [1] was 72.6%; in [2] it was 90.2%; in assay [3] it was 74.6%; in [4] it was 81.2%; in [5], 67.4%; in assay [6], 65.3%. Further, the growth in assay [7] was 86.2%; in assay [8], 70.7%; in [9], 83.9%.
Regarding `N#Cc1cc(-c2nc3ccccc3s2)c(=O)n(NS(=O)(=O)c2ccccc2)c1N`, the growth was 85.7% in [1]; 108% in [2]; 90.1% in assay [3]; 106% in [4]; 104% in assay [5]; 117% in assay [7]. Moreover, the growth in assay [8] was 106%; in assay [9], 122%.
As for `C=C(C)[C@@H]1CC[C@]2(C(=O)N3CCN(C)CC3)CC[C@]3(C)[C@H](CC[C@@H]4[C@@]5(C)CC[C@H](OCCC#N)C(C)(C)[C@@H]5CC[C@]43C)[C@@H]12`, the growth in assay [1] was 89.4%; in assay [2] it was 103%; in assay [3] it was 108%; in assay [4], 98.7%; in assay [5], 93%; in assay [6], 95.4%. Besides, the values for the growth in [7] and in assay [8] were 80% and 22%, respectively.
